Compound activity as filed in PubChem BioAssay.
In the library only some 10% were active in any assay of this set; here they are far more common.
KB-V1 MDR tox = KB-V1 MDR subline cytotoxicity; Potency, µM (top dose mostly 46.1 µM), actives largely listed as cytotoxic; KB-V1 MDR cells viability, CellTiter-Glo, 72 h; hit rate 3.4% among 400,000; also: % is scaled to controls: 0 for no effect and ±100 for the full control effect; nearly all actives have a fitted effect of over 60% in size
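Cytotoxicity toward P-gp-expressing KB-V1 cells was determined as loss of CellTiter-Glo luminescence after 72 h at 37 degrees C. Compounds were tested in quantitative HTS format across a concentration range, with curves fitted to normalized data.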
SW480 rereplic = inducers of DNA re-replication in SW480 colon cancer cells | Potency, µM (top dose mostly 46.1 µM), inactives show top-dose re-replication activation, most hits filed as activators | SW480 DNA re-replication, Hoechst DNA content imaging, 48 h | hit rate 1.8% among 340,000; also: % of control where 0% means no effect; nearly all actives have a fitted effect of over 55% in size
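250 cells/well; 23 nL cpd via pin tool; 48 hr, 37 C, 5% CO2; Hoechst 40 min; imager read of total nuclear intensity, ex 405/em 500-530 nm.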
MCF10A rereplic = induces DNA re-replication in MCF 10a normal breast cells; Potency, µM (doses to about 46.1 µM), inactives show at the highest dose activity, positive = re-replication, most hits filed as activators; MCF 10A DNA re-replication, Hoechst nuclear intensity, 48 h; hit rate 2.9% among 350,000; also: % of control where 0% means no effect; nearly all actives have a fitted effect of over 50% in size
RORgamma inh = inhibitors of mouse ROR gamma transcriptional activity | P51450 | hit rate 5.4% among 310,000 | AID 2551 | Drosophila S2 Gal4-RORgamma UAS-luciferase reporter, 20 h | Potency, µM (titrated, usually from 53.6 µM), without a hit: at the top dose activity change, negative = inhibition, usual class: inhibitors; also: % is scaled to controls: 0 for no effect and ±100 for the full control effect; nearly all actives have a fitted effect of over 60% in size
Target sequence (P51450 whole entry, looked up, the tested form may be a part): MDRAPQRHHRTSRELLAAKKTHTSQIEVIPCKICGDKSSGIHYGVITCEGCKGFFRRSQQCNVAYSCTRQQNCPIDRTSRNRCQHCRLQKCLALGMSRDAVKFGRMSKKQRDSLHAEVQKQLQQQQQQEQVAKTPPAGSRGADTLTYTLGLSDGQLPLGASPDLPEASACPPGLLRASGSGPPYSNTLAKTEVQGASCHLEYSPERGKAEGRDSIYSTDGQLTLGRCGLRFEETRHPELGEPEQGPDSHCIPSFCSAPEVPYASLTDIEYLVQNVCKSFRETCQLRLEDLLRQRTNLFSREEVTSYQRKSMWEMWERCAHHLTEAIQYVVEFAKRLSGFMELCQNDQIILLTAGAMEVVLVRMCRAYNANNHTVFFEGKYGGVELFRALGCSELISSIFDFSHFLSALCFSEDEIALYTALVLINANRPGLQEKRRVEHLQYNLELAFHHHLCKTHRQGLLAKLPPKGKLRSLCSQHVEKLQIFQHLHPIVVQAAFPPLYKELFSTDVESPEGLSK
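A Gal4/UAS one-hybrid system in insect cells: metallothionein-promoter Gal4–ROR gamma fusion plus Photinus luciferase reporter. Copper sulfate 700 uM final, 20 hr ambient incubation, luminescent detection after 10 min with reagent.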
KB-3-1 cytotox = KB-3-1 parental cell cytotoxicity; KB-3-1 viability, CellTiter-Glo ATP luminescence, 72 h; Potency, µM (titrated, usually from 46.1 µM), hits mostly cytotoxic; hit rate 1.4% among 400,000; also: % is scaled to controls: 0 for no effect and ±100 for the full control effect; nearly all actives have a fitted effect of over 60% in size
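Cytotoxicity in the drug-sensitive parental line KB-3-1 was scored as loss of CellTiter-Glo luminescence following 72 h incubation with compound. Values come from curve fitting of normalized concentration-response data.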
Gal4-VP16 FLuc = Gal4-VP16 reporter inhibition counter-screen; AID 2546; hit rate 3.5% among 310,000; Drosophila S2 Gal4-VP16 UAS-luciferase, luminescence, 20 h; Potency, µM (titrated, usually from 53.6 µM), without a hit: at the top dose activity, negative = inhibition, hits mostly inhibitors;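 also: Gal4-VP16 expression switched on by copper sulfate through the metallothionein promoter; % is scaled to controls: 0 for no effect and ±100 for the full control effect; nearly all actives have a fitted effect of over 50% in size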
Starred values were filed as active, the others as inactive; [ ] = remark or other dose. Calls follow the shape of the dose curve; as a rule, active = well fitted curve in the direction sought with a large enough effect; inconclusive = small, poorly fitted or top-dose-only effect, or another doubt; inactive = no such curve, though single readings can be large; an effect the other way counts as inactive or inconclusive. Potency is read from the fitted curve at half-maximal effect.

What do the screens show for `O=S(=O)(NCCc1ccncc1)c1ccc(S(=O)(=O)N2CCCCCC2)cc1`?
KB-V1 MDR tox: 18.4µM*; SW480 rereplic: 0.9%; MCF10A rereplic: inconclusive; RORgamma inh: 44.2%; KB-3-1 cytotox: inactive; Gal4-VP16 FLuc: 1.7%

What do the screens show for `CN(C)c1oc(-c2ccco2)nc1S(=O)(=O)c1ccc(Br)cc1`?
KB-V1 MDR tox: 4.61µM*; SW480 rereplic: -2.3%; MCF10A rereplic: 4.7%; KB-3-1 cytotox: inactive

Results for C#CCN[C@@H]1CCc2ccccc21 ?
SW480 rereplic: 0.7%; MCF10A rereplic: 0.1%; RORgamma inh: 11.2%; Gal4-VP16 FLuc: 0.5%

How did CCOc1cc(C)c(S(=O)(=O)Nc2ccc(Cl)cn2)cc1C do in these assays?
KB-V1 MDR tox: inconclusive; SW480 rereplic: 15.6%; MCF10A rereplic: 23.1µM*; RORgamma inh: 8.5%; KB-3-1 cytotox: inactive; Gal4-VP16 FLuc: -3.6%

Results for O=C(NC(=S)Nc1ccccc1CO)C1CCCCC1 ?
KB-V1 MDR tox: inactive; SW480 rereplic: -3.4%; MCF10A rereplic: -17.2%; KB-3-1 cytotox: inactive

Results for CCOC(=O)c1ccc(NC(=O)C(=O)NCCc2ccc(OC)cc2)cc1 ?
KB-V1 MDR tox: inactive; SW480 rereplic: inconclusive; MCF10A rereplic: -6.0%; RORgamma inh: 0.5%; KB-3-1 cytotox: inactive; Gal4-VP16 FLuc: 2.8%

Results for CCOc1ccc(NC(=S)Nc2ccc(OC)cc2)cc1 ?
KB-V1 MDR tox: inactive; SW480 rereplic: 6.1%; MCF10A rereplic: -4.3%; RORgamma inh: 7.94µM*; KB-3-1 cytotox: inactive; Gal4-VP16 FLuc: inconclusive

How did O=S(=O)(Nc1ccc(-c2nc3cccnc3s2)cc1)c1ccc(Cl)s1 do in these assays?
KB-V1 MDR tox: inactive; SW480 rereplic: -1.9%; MCF10A rereplic: 8.2µM*; RORgamma inh: inconclusive; KB-3-1 cytotox: inactive; Gal4-VP16 FLuc: 4.9%

How did COc1ccccc1NC(=O)N(C)C[C@H]1OCc2cnnn2CCCC(=O)N([C@H](C)CO)C[C@@H]1C do in these assays?
KB-V1 MDR tox: inactive; KB-3-1 cytotox: inactive

How did S=C(Nc1ccc(Cl)cc1)NC1CCN(Cc2ccccc2)CC1 do in these assays?
KB-V1 MDR tox: inactive; SW480 rereplic: inconclusive; MCF10A rereplic: 22.0%; RORgamma inh: 17.8µM*; KB-3-1 cytotox: inconclusive; Gal4-VP16 FLuc: inconclusive

How did COc1cc(CNC(=O)c2ccc3nc(Cc4ccccc4)oc3c2)cc(OC)c1OC do in these assays?
KB-V1 MDR tox: inactive; KB-3-1 cytotox: 25.9µM*

How did Cc1cc(C)nc(N2CCC(C(=O)NCC3CCCCC3)CC2)n1 do in these assays?
KB-V1 MDR tox: inactive; SW480 rereplic: -5.9%; MCF10A rereplic: -2.5%; RORgamma inh: -10.2%; KB-3-1 cytotox: inactive; Gal4-VP16 FLuc: -13.8%

What do the screens show for `CC1(C(=O)NCc2ccco2)Cc2c(-c3cccc(C(F)(F)F)c3)ccnc2O1` (centres undefined)?
KB-V1 MDR tox: inconclusive; KB-3-1 cytotox: 6.51µM*

What do the screens show for `COc1ccc(N2CC(c3nc(-c4ccccc4C)no3)CC2=O)cc1Cl` (centres undefined)?
KB-V1 MDR tox: inactive; KB-3-1 cytotox: inactive

What do the screens show for `Cc1ccccc1CNc1ccc(C(CC(N)=O)NC(=O)c2ccc(Br)cc2)cc1[N+](=O)[O-]` (centres undefined)?
KB-V1 MDR tox: inactive; SW480 rereplic: inconclusive; MCF10A rereplic: 10.3µM*; RORgamma inh: 22.0%; KB-3-1 cytotox: inactive; Gal4-VP16 FLuc: 5.6%

What do the screens show for `COc1ccc(C2CC(=O)c3cc(-c4nc(-c5cccc(Cl)c5)cs4)c(=O)[nH]c3C2)cc1OC` (centres undefined)?
KB-V1 MDR tox: inactive; KB-3-1 cytotox: inactive

Results for COc1ccc(Cn2c(=O)[nH]c3cc(OC)c(OC)cc3c2=O)cc1 ?
KB-V1 MDR tox: inactive; SW480 rereplic: -5.6%; MCF10A rereplic: 9.5%; RORgamma inh: -0.3%; KB-3-1 cytotox: inactive; Gal4-VP16 FLuc: -4.0%

What do the screens show for `CCOC(=O)c1ccc(NC(=O)c2nc[nH]c2C(=O)NCCCCCNC(=O)OC(C)(C)C)cc1`?
KB-V1 MDR tox: inconclusive; SW480 rereplic: -53.0%; MCF10A rereplic: 19.9%; RORgamma inh: 11.2µM*; KB-3-1 cytotox: inconclusive; Gal4-VP16 FLuc: inconclusive

Results for O=C(NC(=S)N1CCCCCC1)C1CC1 ?
KB-V1 MDR tox: inactive; SW480 rereplic: 0.9%; MCF10A rereplic: 2.9%; RORgamma inh: inconclusive; KB-3-1 cytotox: inactive; Gal4-VP16 FLuc: -7.5%

How did Cc1ccccc1NS(=O)(=O)c1cccc(-c2nnc(-c3ccccc3)o2)c1 do in these assays?
KB-V1 MDR tox: inactive; SW480 rereplic: -18.4%; MCF10A rereplic: 13.8%; RORgamma inh: 32.8%; KB-3-1 cytotox: inactive; Gal4-VP16 FLuc: 2.4%

What do the screens show for `O=C(C[n+]1c(Cl)cc(Cl)c2ccccc21)c1ccccc1`?
KB-V1 MDR tox: inactive; KB-3-1 cytotox: inactive

What do the screens show for `CN(CCCN(Cc1ccc(Cl)cc1)c1ccc(Br)cn1)C(=S)NCCCc1cnc[nH]1`?
KB-V1 MDR tox: inactive; KB-3-1 cytotox: inconclusive

What do the screens show for `CCCCNC(=S)NNC(=O)c1cccnc1`?
KB-V1 MDR tox: inconclusive; SW480 rereplic: -0.1%; MCF10A rereplic: 1.2%; RORgamma inh: inconclusive; KB-3-1 cytotox: inactive; Gal4-VP16 FLuc: 11.2µM*

Results for O=C(c1cnc(N2CCCCC2)c2ccccc12)N1CCN(c2ccc(F)cc2)CC1 ?
KB-V1 MDR tox: inconclusive; KB-3-1 cytotox: inactive

Results for COC(C(=O)C(O)C(C)O)C1Cc2cc3cc(OC4CC(OC5CC(O)C(O)C(C)O5)C(O)C(C)O4)c(C)c(O)c3c(O)c2C(=O)C1OC1CC(OC2CC(OC3CC(C)(O)C(O)C(C)O3)C(O)C(C)O2)C(O)C(C)O1 (centres undefined) ?
KB-V1 MDR tox: inactive; SW480 rereplic: -23.2%; MCF10A rereplic: inconclusive; RORgamma inh: 0.708µM*; KB-3-1 cytotox: 0.0052µM*; Gal4-VP16 FLuc: 0.794µM*

What do the screens show for `O=C1C(c2ccccc2)NC(=S)N1C1CCCCC1` (centres undefined)?
KB-V1 MDR tox: inactive; SW480 rereplic: -4.7%; MCF10A rereplic: 0.7%; RORgamma inh: -37.3%; KB-3-1 cytotox: inactive; Gal4-VP16 FLuc: 3.7%

How did COc1nccnc1NS(=O)(=O)c1ccc(NC(=O)c2ccc(F)cc2)cc1 do in these assays?
KB-V1 MDR tox: inactive; SW480 rereplic: -6.7%; MCF10A rereplic: -19.9%; RORgamma inh: -1.8%; KB-3-1 cytotox: inactive; Gal4-VP16 FLuc: -5.3%

How did O=C(Nc1ccccc1)Nc1nc(-c2ccc(F)cc2)cs1 do in these assays?
KB-V1 MDR tox: inactive; SW480 rereplic: 2.1%; MCF10A rereplic: 5.4%; RORgamma inh: -6.2%; KB-3-1 cytotox: inactive; Gal4-VP16 FLuc: 2.0%

How did CCCOc1ccc(C(=O)NNC(=S)NC(=O)c2cc(-c3ccc(Cl)cc3)nc3ccccc23)cc1 do in these assays?
KB-V1 MDR tox: inactive; SW480 rereplic: 13.6%; MCF10A rereplic: inconclusive; RORgamma inh: 0.112µM*; KB-3-1 cytotox: inactive; Gal4-VP16 FLuc: inconclusive
